An excerpt weighted towards active compounds, which were near 3.6% of everything screened.
Mtb bLac sens = beta-lactam sensitization of Mtb H37Rv; M. tuberculosis H37Rv growth with meropenem, percent inhibition; inhibition, % at 25 µM; actives 0.27% (n = 330,000); AID 434955; call rule not given here;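 note: growth measured after seven days incubation then overnight dye step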
Mtb hypoxia rep = Mtb hypoxia fluorescent reporter inhibition; M. tuberculosis hypoxia-regulated fluorescent reporter, fluorescence; fluorescence inhibition, % (no concentration beside the values); actives 0.1% (n = 300,000); in the data active = fluorescence inhibition mostly above about 23%, no sharp cut-off; inactive = mostly below about 17%
GDH-TPI counter = counter-screen for M. tuberculosis FBA inhibitors: GDH-TPI coupled enzymes. actives 1.2% (n = 360,000). AID 588335. GDH-TPI coupled enzyme counterscreen, NADH absorbance. inhibition, % at 4.8 µM; in the data active = inhibition above about 30%
DUSP3 inh = blocks human VHR1 dual specificity phosphatase; recombinant VHR phosphatase, pNPP absorbance; inhibition, % at 13.3 µM; AID 1654; P51452; actives 0.52% (n = 290,000); in the data active = inhibition above about 50%
Mtb FBA inh = Mtb fructose-bisphosphate aldolase inhibition. P9WQA3. purified M. tuberculosis FBA, fluorescence read-out. inhibition, % at 1 µM. actives 2.3% (n = 360,000); in the data active = inhibition above about 27%
Target sequence (P9WQA3 whole entry, looked up): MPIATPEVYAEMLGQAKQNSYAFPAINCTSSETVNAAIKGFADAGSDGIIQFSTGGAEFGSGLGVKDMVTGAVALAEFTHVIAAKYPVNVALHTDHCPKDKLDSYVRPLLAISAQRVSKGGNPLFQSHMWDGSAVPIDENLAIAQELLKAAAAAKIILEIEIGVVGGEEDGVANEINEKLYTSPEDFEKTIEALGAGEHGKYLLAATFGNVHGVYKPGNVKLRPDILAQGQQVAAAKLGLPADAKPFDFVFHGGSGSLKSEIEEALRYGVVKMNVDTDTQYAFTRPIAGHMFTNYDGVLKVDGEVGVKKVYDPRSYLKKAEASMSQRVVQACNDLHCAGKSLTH
Each line names hits and unclear results; the compound was inactive in the other large screens.

CCCC(C#Cc1ccsc1)=C1c2ccccc2C(=O)N1c1ccccc1	none (no result: Mtb bLac sens, GDH-TPI counter, DUSP3 inh, Mtb FBA inh)
O=C(NCCc1ccccc1)c1ccc(=O)[nH]c1	none
CCOC(=O)COc1ccc2c(c1)C(=O)CC(C)(c1cccnc1)O2 (configuration not stated)	Mtb FBA inh 59
COc1ccc2cc(S(=O)(=O)N3CCCC(C)C3)ccc2c1 (configuration not stated)	none (no result: Mtb hypoxia rep)
COC(=O)c1ccc(C(=O)OC)c(NC(=S)N2CCN(c3ccccc3)CC2)c1	Mtb FBA inh 30
CCOC(=O)c1c(-c2ccccc2)cn2ccccc12	Mtb FBA inh 168 (no result: Mtb hypoxia rep)
O=C(COc1ccc(Cl)cc1)NCc1nnc2c3ccccc3c(-c3ccccc3)nn12	DUSP3 inh 51
NC(=O)CCC(NC(=O)c1ccc(F)cc1)C(=O)OCC(=O)NCc1ccc(F)cc1 (configuration not stated)	none (no result: Mtb bLac sens, GDH-TPI counter, DUSP3 inh, Mtb FBA inh)
O=C(/C=C/c1cccs1)c1ccc(NC(=O)c2cccc(Br)c2)cc1	GDH-TPI counter 40
O=C(COc1ccc(Br)cc1Cl)NC1CCN(Cc2ccccc2)CC1	none
COC(=O)c1ccc(COc2ccccc2C=NO)o1	none (no result: Mtb bLac sens, GDH-TPI counter, DUSP3 inh, Mtb FBA inh)
Cc1[nH]n(-c2ccc([N+](=O)[O-])cc2)c(=O)c1C=NCCc1c(C)[nH]c2ccccc12	GDH-TPI counter 31
CCCCCC(=O)N1CCN(CCN=CC2=C(O)CC(c3ccc(OC)cc3)CC2=O)CC1 (configuration not stated)	none
COc1ccc(-c2ccnc3nc(-n4cccc4)nn23)cc1	none
COc1ccc(C(=O)NCC(=O)NN=Cc2cccnc2)cc1OC	none (no result: Mtb bLac sens, GDH-TPI counter, DUSP3 inh, Mtb FBA inh)
Oc1ccc(/C=N/Nc2ccc(Cl)nn2)cc1O	GDH-TPI counter 31.9 (no result: Mtb hypoxia rep)
O=C(Cc1ccccc1)NNC1CC(=O)N(c2ccc(Cl)cc2)C1=O (configuration not stated)	DUSP3 inh 53
NC(Cc1ccc(Cl)cc1)=NOC(=O)Cc1ccc([N+](=O)[O-])cc1	none (no result: Mtb bLac sens, GDH-TPI counter, DUSP3 inh, Mtb FBA inh)
COc1ccc(-c2c(C)oc3c(CN4CCCCC4C)c(O)ccc3c2=O)cc1 (configuration not stated)	Mtb FBA inh 174
COC(CC(O)CC(=O)COCc1ccccc1)OC (configuration not stated)	none (no result: Mtb bLac sens, GDH-TPI counter, DUSP3 inh, Mtb FBA inh)
O=C(O)C1CCN(C(=O)CCN2C(=O)S/C(=C\c3ccccc3)C2=O)CC1	GDH-TPI counter 34.9 (no result: Mtb hypoxia rep)
CC1(C)C=C(c2ccc(C=O)s2)CC(C)(C)N1	GDH-TPI counter 40 (no result: Mtb hypoxia rep)
O=C(C1=CC(C2CC2)CC(OCc2ccc(CO)cc2)O1)N1CCN(Cc2ccccc2)CC1 (configuration not stated)	none (no result: Mtb bLac sens, GDH-TPI counter, DUSP3 inh, Mtb FBA inh)
COc1cc(OC)cc(N(C(=O)CNC(=O)c2ccco2)C(C(=O)NCC2CCCO2)c2ccccc2)c1 (configuration not stated)	DUSP3 inh 58
COc1ccc(Nc2nc(NCc3ccco3)nc(NN=Cc3ccccc3)n2)cc1	none (no result: Mtb bLac sens, GDH-TPI counter, DUSP3 inh, Mtb FBA inh)
COc1ccc(-c2nc(CS(=O)CC(=O)NCCCN3CCOCC3)c(C)o2)cc1OC (configuration not stated)	DUSP3 inh 56.7
CC1(C)Nc2ccccc2C(=O)N1c1ccccc1	Mtb FBA inh 114.8
COC(=O)c1cccc(Cn2c(Cl)c(/C=N/NC(=O)c3ccco3)sc2=O)c1	GDH-TPI counter 35.4 (no result: Mtb hypoxia rep)
COc1cc2c(cc1OC)C(=CC#N)NC(C)(C)C2	none (no result: Mtb bLac sens, GDH-TPI counter, DUSP3 inh, Mtb FBA inh)
COc1cc(OC)cc(-c2c(C#Cc3ccsc3)c3cc(-c4ccccc4OC)ccc3n2C)c1	GDH-TPI counter 39 (no result: DUSP3 inh)
COc1cccc(C=NNc2snc(SC)c2C#N)c1	none (no result: Mtb bLac sens, GDH-TPI counter, DUSP3 inh, Mtb FBA inh)
CC(=NOCC(=O)Nc1ccccc1C(=O)O)c1cccs1	none (no result: Mtb bLac sens, GDH-TPI counter, DUSP3 inh, Mtb FBA inh)
COC(=O)C1=CN(C2CC2)C=C(C(=O)OC)C1c1ccccc1OC	Mtb FBA inh 157
N#CCCn1cc(C(=O)Nc2ccc([N+](=O)[O-])cc2)c(-c2ccccc2)n1	GDH-TPI counter 38
O=c1c2ccccc2[nH]c2ccccc12	Mtb FBA inh 139.4 (no result: Mtb hypoxia rep)
COc1ccc(C(=O)c2c(C)oc3ccc(O)cc23)c(OC)c1	DUSP3 inh 58.2
COc1cc(C2CC(c3cccnc3)=NN2c2ccc(F)cc2)cc(OC)c1OC (configuration not stated)	Mtb FBA inh active
CCCOc1ccc(C=NNc2cccc([N+](=O)[O-])c2)c(O)c1	none (no result: Mtb bLac sens, GDH-TPI counter, DUSP3 inh, Mtb FBA inh)
Cc1ccc(S(=O)(=O)N=CN(C)C)cc1	none (no result: Mtb bLac sens, GDH-TPI counter, DUSP3 inh, Mtb FBA inh)
Cc1cc(OCc2nn[nH]n2)c2c3c(c(=O)oc2c1)CCC3	Mtb FBA inh active
CCOC(=O)C1C2COc3cc(OC)ccc3C2N2C(=O)CN(Cc3ccc(OC)cc3)C(=O)[C@@]12C (some centres not stated)	none (no result: Mtb bLac sens, GDH-TPI counter, DUSP3 inh, Mtb FBA inh)

Screening results as filed in PubChem.
